From the supplement of paper PMC6555819

Experiments:
Test in all cases: PBM binding z-score (relative to random genomic background probes); higher = stronger binding; sequences stand for … in GC…GCGATTGACAGCGTAGAATGAAGG
[1] = system: FXR:RXRa (NR concentration 270 nM, RXRa partner concentration 90 nM)
In short: (§1)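 Each nuclear receptor dimer, without ligand, was incubated for 1 h on custom Agilent 4×180K protein-binding microarrays. Binding was detected with antibodies against each partner (one per run), and scanned fluorescence was regression-normalized. The binding z-scores are referenced to random human genomic background probes.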

[2] = system: LXRa:RXRa (NR concentration 270 nM, RXRa partner concentration 90 nM)
In short: as §1

[3] = system: LXRa homodimer (NR concentration 270 nM)
In short: as §1

[4] = system: LXRb:RXRa (NR concentration 270 nM, RXRa partner concentration 90 nM)
In short: as §1

[5] = system: LXRb homodimer (NR concentration 270 nM)
In short: as §1

[6] = system: PPARa:RXRa (NR concentration 270 nM, RXRa partner concentration 90 nM)
In short: as §1

[7] = system: PPARg:RXRa 270nM:90nM, anti-RXR (NR concentration 270 nM, RXRa partner concentration 90 nM)
In short: as §1

[8] = system: PPARg:RXRa 30nM:10nM, anti-RXR (NR concentration 30 nM, RXRa partner concentration 10 nM)
In short: as §1

[9] = system: PPARg:RXRa 90nM:30nM, anti-RXR (NR concentration 90 nM, RXRa partner concentration 30 nM)
In short: as §1

[10] = system: PPARg:RXRa DBDmut IVT, anti-RXR (DBD mutation: RXRa K156A/R161A, NR concentration 270 nM, RXRa partner concentration 90 nM)
In short: as §1

[11] = system: PPARg:RXRa IVT, anti-PPARg (NR concentration 270 nM, RXRa partner concentration 90 nM)
In short: as §1

[12] = system: PPARg DBDmut:RXRa IVT, anti-PPARg (DBD mutation: PPARg1 K132A/R137A, NR concentration 270 nM, RXRa partner concentration 90 nM)
In short: as §1

[13] = system: PPARg DBDmut IVT, anti-PPARg (DBD mutation: PPARg1 K132A/R137A, NR concentration 270 nM)
In short: as §1

[14] = system: PPARg homodimer (NR concentration 180 nM)
In short: as §1

[15] = system: PXR:RXRa (NR concentration 270 nM, RXRa partner concentration 90 nM)
In short: as §1

[16] = system: PXR homodimer (NR concentration 270 nM)
In short: as §1

[17] = system: RARa:RXR (NR concentration 270 nM, RXRa partner concentration 90 nM)
In short: as §1

[18] = system: RARa homodimer (NR concentration 270 nM)
In short: as §1

[19] = system: RARb:RXRa (NR concentration 270 nM, RXRa partner concentration 90 nM)
In short: as §1

Sequence	PBM binding z-score [1]	PBM binding z-score [2]	PBM binding z-score [3]	PBM binding z-score [4]	PBM binding z-score [5]	PBM binding z-score [6]	PBM binding z-score [7]	PBM binding z-score [8]	PBM binding z-score [9]	PBM binding z-score [10]	PBM binding z-score [11]	PBM binding z-score [12]	PBM binding z-score [13]	PBM binding z-score [14]	PBM binding z-score [15]	PBM binding z-score [16]	PBM binding z-score [17]	PBM binding z-score [18]	PBM binding z-score [19]
TCTAGTTGGTCACGGAGGTCACACGCGACGGGTA	3.47	3.74	2.9	3.14	0.904	3.95	4.08	3.3	3.9	2.46	4.38	1.06	1.9	3.12	4.55	1.5	4.54	1.78	3.87
CGTCGAAGGTCAATGCTAGGTCAGTGAAAGCATT	6.95	5.54	2.6	4.32	0.906	5.41	4.82	1.4	3.63	2.56	3.93	-0.174	-1.09	4.55	4.73	0.726	6.43	0.867	5.19
CCTCCAAGGTCATAGGAGGTCAGTGAAGACAGAT	7.3	7.45	4.84	6.24	0.899	5.85	5.88	2.47	4.29	2.72	4.01	1.58	0.448	4.5	6.72	4.74	5.96	2.34	5.09
ATCTCTAGGTAAATGTTCAGTGAATCCCGAGGAT	0.0255	-0.125	-0.0436	-0.389	0.584	0.133	1.01	0.602	0.967	2.02	1.64	1.6	0.892	0.258	-0.0966	0.236	0.0149	0.709	0.211
ATAGAAAGGTCGAAGGTGAGTATACCCACCCGAA	4.15	3.25	0.28	2.61	0.606	4.56	5.47	2.38	4.64	0.0338	2.05	1.17	0.496	1.85	2.82	0.22	4.08	0.667	3.64
CAAAGTAGGTCACGAAAGGTCAAAGTCGAATGAC	7.64	8.17	8.05	7.39	2.7	6.63	8.58	7.11	8.91	8.95	9.16	2.49	0.871	5.21	7.05	2.22	7.43	4.05	5.68
CCTTACGGGTCAGGAGGTTATAGCACGACGAGCG	4.11	3	0.272	2.52	-0.12	4.49	4.07	1.19	2.57	1.26	2.77	0.0175	-0.373	1.97	2.86	0.19	4.14	0.79	3.63
CCAGACAGGTGAAAGGTAACTCCGTCTGGTACGC	0.568	0.648	-0.506	0.857	-0.698	3.32	5.65	3.94	5.52	1.67	2.94	-0.44	-0.311	1.15	0.836	-0.734	1.5	0.043	1.23
GATACAGGGTGAGCTAGAGGCCAGAGTATGGAAA	-0.454	-0.464	-0.638	-0.678	-1.4	0.23	-0.0418	-0.29	-0.422	0.274	0.614	-0.0983	-0.828	-0.261	-0.31	-0.845	0.0105	-0.483	0.744
AATACAGGGTCACTAGGTCAGAGTAGGTACGAAT	6.69	5.67	2.22	4.43	1.37	6.03	7.62	4.74	7.08	5.74	6.99	2.72	2.61	4.65	4.34	1.23	5.62	1.85	4.67
ATATGTAGGTCATCGGGTCATTCAGTTTGCGCAT	6.61	5.82	4.84	4.74	1.76	6.46	8.12	6.72	8.81	8.44	8.83	6.46	6.66	5.23	5.5	8.57	6.32	2.05	4.65
TCTTGTAGATCAAAGGTCAAGAAAGCCGAAGCCT	4.71	5.21	2.41	5.03	1.25	6.32	9.37	8.45	10.1	2.63	4.93	-0.0392	0.612	2.55	4.83	0.853	6.09	0.488	4.74
ACTAGCAGGCCAAAGGTCACTCAAGATTAGTCCG	4.72	4.93	2.36	4.8	0.456	6.05	8.65	8.65	9.39	2.74	5.44	-0.0674	0.109	1.96	5.11	0.886	5.72	0.747	4.81
ATATCTAGGTAAAAGTTCAGTGAATCCCGAGGAT	0.694	1.43	1.24	1.15	0.657	5.76	9.29	9.08	10.4	6	6.34	1.91	1.42	1.87	2.33	1.9	1.6	1.5	2.56
ATCGAAAGGTCGTGACGTGAGTATACAGAAAGGC	5.34	3.84	-0.0538	3.03	0.128	4.8	3.82	1.41	2.77	-0.00761	1.68	1.56	0.662	1.61	2.98	0.0582	3.7	0.369	3.74
